Source: PubChem BioAssay (EPA / NIEHS)
The source made the active and inactive calls. The calls were made as follows: active = hit-call score of the fitted dose curve at least 0.9, where 1 is the maximum; inactive = score below 0.9.

Key:
[1] = APR_HepG2_CellCycleArrest_24hr: Apredica 24-hour HepG2 Assay for Cell Cycle Arrest (AID 2282905); conditions: imaging, actives raise or lower the signal;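 also: cell cycle arrest scored as ratio of 2N to 4N nuclear DNA content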
Summary of the method: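 Cell cycle arrest is scored from nuclear DNA content measured by high-content imaging of Hoechst 33342-stained HepG2 cells following 24-hour treatment at ten concentrations up to 200 uM, with DMSO as baseline.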

[2] = APR_HepG2_MicrotubuleCSK_24hr: Apredica 24-hour HepG2 Assay for Microtubule CSK Stabilty (AID 2282909); conditions: HepG2 microtubule cytoskeleton imaging, actives raise or lower the signal
Summary of the method: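 Steps: dose HepG2 for 24 h (0.39–200 uM, 0.5% DMSO); fix 30 min in 3.7% formaldehyde at room temperature; permeabilize; stain alpha-tubulin 60 min; image microtubule cytoskeleton at 20x. Signal change fitted in both directions relative to DMSO.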

[3] = APR_HepG2_MitoticArrest_24hr: Apredica 24-hour HepG2 Assay for Mitotic Arrest (AID 2282910); conditions: high-content imaging, actives raise or lower the signal
Summary of the method: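 Compounds are dosed onto HepG2 cells across ten concentrations up to 200 uM for 24 hr. Cells are then fixed in 3.7% formaldehyde, permeabilised, and labelled for phospho-histone H3 and nuclei; images are scored by cell cycle analysis and fitted bidirectionally relative to DMSO.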

[4] = APR_HepG2_MitoMembPot_24hr: Apredica 24-hour HepG2 Assay for Mitochondrial Membrane Potential (AID 2282911); conditions: imaging, actives raise or lower the signal
Summary of the method: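 HepG2, 24 hr dosing, 10 concentrations 0.39–200 uM, 0.5% DMSO final. Live-cell MitoTracker Red CMXRos 250 nM 30 min, then 3.7% formaldehyde fix. HCS fluorescence imaging, 20x; bidirectional fit vs DMSO baseline.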

[5] = APR_HepG2_MitoMass_24hr: Apredica 24-hour HepG2 Assay for Mitochondrial Mass (AID 2282912); conditions: high-content imaging, actives raise or lower the signal
Summary of the method: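 The liver line HepG2 was dosed in duplicate across a 0.39–200 uM series, with final DMSO held at 0.5% v/v, and harvested at 24 hr. High-content imaging measured mitochondrial dye staining.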

[6] = APR_HepG2_CellCycleArrest_72hr: Apredica 72-hour HepG2 Assay for Cell Cycle Arrest (AID 2282914); conditions: high-content imaging, actives raise or lower the signal
Summary of the method: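 HepG2, 72 hr exposure, 10-point 0.39–200 uM, duplicate, 0.5% DMSO final. Fix 3.7% formaldehyde 30 min RT, Triton X-100 0.5%, Hoechst 33342 2 ug/mL. ArrayScan 20x, six fields/well; DNA content per nucleus; bidirectional fit vs DMSO.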

[7] = APR_HepG2_CellLoss_72hr: Apredica 72-hour HepG2 Assay for Cell Loss (AID 2282915); conditions: high-content imaging
Summary of the method: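 Cell number comes from Hoechst 33342-labelled nuclei, imaged at 20x after 3.7% formaldehyde fixation. Dosing was 0.39–200 uM, ten concentrations in duplicate, 0.5% DMSO final, for 72 h. Bidirectional fit relative to DMSO baseline.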

[8] = APR_HepG2_CellLoss_24hr: Apredica 24-hour HepG2 Assay for Cell Loss (AID 2282908); conditions: high-content imaging;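 as to AC50: fit in both directions so a hit may be cell loss or gain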
Summary of the method: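 Cell number is quantified by fluorescence imaging of Hoechst 33342-stained nuclei following dosing at 0.39–200 uM in 0.5% DMSO. Curves are fitted in both directions from the DMSO baseline.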

[9] = APR_HepG2_p53Act_24hr: Apredica 24-hour HepG2 Assay for p53 Activation (AID 2282913); conditions: high-content imaging, actives raise or lower the signal;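 also: p53 protein immunofluorescence averaged per cell in HepG2 with Hoechst nuclei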
Summary of the method: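 Read-out: Cy5 immunofluorescence for p53 in fixed, permeabilized HepG2, imaged by HCS with Hoechst-defined nuclei. Dosing was 24 hr at 0.39–200 uM in 0.5% DMSO. Curves were fitted bidirectionally relative to DMSO.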

Measured: AC50

CC(=O)OCC(COC(C)=O)OC(C)=O
inactive: [1] | [2] | [3] | [4] | [5] | [6] | [7]

O=C(NS(=O)(=O)/C=C/c1cccs1)c1ccc(F)cc1Br
inactive: [1] | [8] | [2] | [3] | [4] | [5] | [6]
active: [7] 80.8 µM

CCN(CC)CCOc1ccc(C(=C(Cl)c2ccccc2)c2ccccc2)cc1
active: [8] 48 µM | [2] 81.2 µM | [3] 10.8 µM | [4] 0.0258 µM | [5] 155 µM | [6] 26.5 µM | [7] 13.7 µM
inactive: [1]

CCCCOC(=O)CCCCC(=O)OCCCC
inactive: [1] | [2] | [3] | [4] | [5] | [6] | [7]

CC(C)c1cccc(C(C)C)c1
inactive: [1] | [2] | [3] | [4] | [5] | [6] | [7]

CC(C)(O)c1ccc(CNC(=O)c2cccnc2Oc2ccc(F)cc2)cc1
inactive: [1] | [8] | [2] | [3] | [4] | [5] | [9] | [6] | [7]

O=C(Oc1ccccc1)c1cccc(C(=O)Oc2ccccc2)c1
inactive: [1] | [2] | [3] | [4] | [5] | [6]
active: [7] 113 µM

CN(C)CCCN(C)CCCN(C)C
inactive: [1] | [2] | [3] | [4] | [5] | [9] | [6] | [7]

CCCCC(CC)CO (centres undefined)
inactive: [1] | [2] | [3] | [4] | [5] | [9] | [6] | [7]

Cc1ccc(C(C)(C)C)c(O)c1
active: [8] 108 µM | [2] 113 µM | [3] 106 µM | [4] 122 µM | [5] 107 µM | [9] 110 µM | [6] 110 µM | [7] 145 µM
inactive: [1]

O=NO
inactive: [1] | [2] | [3] | [4] | [5] | [6] | [7]

CC(=O)O[C@]1(C(C)=O)CC[C@H]2[C@@H]3C=C(Cl)C4=CC(=O)[C@@H]5C[C@@H]5[C@]4(C)[C@H]3CC[C@@]21C
inactive: [1] | [8] | [2] | [3] | [4] | [5] | [6] | [7]

Cc1ccc(-c2cc(C(F)(F)F)nn2-c2ccc(S(N)(=O)=O)cc2)cc1
inactive: [1] | [2] | [4]
active: [3] 53.2 µM | [5] 64 µM | [6] 28.6 µM | [7] 40.8 µM

S=c1[nH]c2ccccc2s1
active: [4] 86.5 µM
inactive: [1] | [8] | [2] | [3] | [5] | [9] | [6] | [7]

Cc1occc(=O)c1O
inactive: [1] | [8] | [2] | [3] | [4] | [5] | [6] | [7]

Nc1nc(=S)c2[nH]cnc2[nH]1
active: [6] 63.2 µM | [7] 17.9 µM
inactive: [1] | [2] | [3] | [4] | [5]

CCCCC(CC)COP(=O)(OCC(CC)CCCC)OCC(CC)CCCC (centres undefined)
inactive: [1] | [2] | [4] | [5] | [6]
active: [3] 48.2 µM | [9] 71.1 µM | [7] 37.3 µM

CCCCCCCCCCCCCCOS(=O)(=O)O
inactive: [2] | [4] | [5] | [6]
active: [1] 110 µM | [3] 109 µM | [9] 100 µM | [7] 110 µM

CC(C)NCC(O)c1ccc(O)c(O)c1 (centres undefined)
inactive: [1] | [2] | [3] | [4] | [5] | [6]
active: [7] 91.3 µM

O=C(N[C@@H](c1ccccc1)[C@@H]1CCCCN1)c1cccc(C(F)(F)F)c1Cl
inactive: [4] | [6]
active: [1] 18.7 µM | [8] 21.7 µM | [2] 11.4 µM | [3] 12.6 µM | [5] 12.6 µM | [7] 15.2 µM

CCCCCCC(C=O)=Cc1ccccc1
inactive: [1] | [8] | [2] | [3] | [4]
active: [5] 53.5 µM | [6] 57 µM | [7] 50.2 µM

Oc1ccccc1O
inactive: [1] | [8] | [2] | [3] | [4] | [5] | [9]
active: [6] 36.4 µM | [7] 36.8 µM

O=C1OC(c2ccc(O)cc2)(c2ccc(O)cc2)c2ccccc21
active: [1] 81.1 µM | [8] 90.7 µM | [3] 61.4 µM | [5] 92.7 µM | [9] 51.8 µM | [6] 55.9 µM | [7] 102 µM
inactive: [2] | [4]

CC(=O)S[C@H](C(=O)N[C@H]1Cc2ccccc2[C@H]2CCC[C@@H](C(=O)O)N2C1=O)C(C)C
inactive: [1] | [2] | [3] | [4] | [5] | [9] | [6] | [7]
